# In publication PMC8384837, “Expanding the binding specificity for RNA recognition by a PUF domain”:
# Tests used:
# Assay in all cases: yeast three-hybrid, YBZ-1, SC-Leu-His + 0.5 mM 3-AT, 4 days
# Settings in all cases: tags: N-Gal4 AD-HA kept; label: inside an RPR1-promoter hybrid RNA with tandem MS2 sites; ssRNA
# PUM1 PUF domain R5-KAR = PUM1 PUF domain R5-KAR (Homo sapiens, UniProt Q14671 828-1176, C1007K;R1008A;Q1011R)
# Summary of the method: (§1)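 The interaction score is the log change in variant frequency from input to selection. Scores were computed in log2 with a pseudocount of 1 for absent variants, using Illumina sequencing of PCR-amplified repeat regions. The input came from four days on SC-Leu and the selection from four days on SC-Leu-His + 0.5 mM 3-AT. The cells were strain YBZ-1 (LexA–MS2 coat fusion, HIS3 reporter) co-expressing Pumilio-1 PUF domain libraries and matching RNA elements from a centromeric plasmid.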
# PUM1 PUF domain R5-EWF = PUM1 PUF domain R5-EWF (Homo sapiens, UniProt Q14671 828-1176, C1007E;R1008W;Q1011F)
# Summary of the method: as §1
# PUM1 PUF domain R5-KQS = PUM1 PUF domain R5-KQS (Homo sapiens, UniProt Q14671 828-1176, C1007K;R1008Q;Q1011S)
# Summary of the method: as §1
# PUM1 PUF domain R5-DQE = PUM1 PUF domain R5-DQE (Homo sapiens, UniProt Q14671 828-1176, C1007D;R1008Q;Q1011E)
# Summary of the method: as §1
# PUM1 PUF domain R6-KWL = target: T1, PUM1 PUF domain R6-KWL (Homo sapiens, UniProt Q14671 828-1176, N1043K;Y1044W;Q1047L)
# T1 sequence: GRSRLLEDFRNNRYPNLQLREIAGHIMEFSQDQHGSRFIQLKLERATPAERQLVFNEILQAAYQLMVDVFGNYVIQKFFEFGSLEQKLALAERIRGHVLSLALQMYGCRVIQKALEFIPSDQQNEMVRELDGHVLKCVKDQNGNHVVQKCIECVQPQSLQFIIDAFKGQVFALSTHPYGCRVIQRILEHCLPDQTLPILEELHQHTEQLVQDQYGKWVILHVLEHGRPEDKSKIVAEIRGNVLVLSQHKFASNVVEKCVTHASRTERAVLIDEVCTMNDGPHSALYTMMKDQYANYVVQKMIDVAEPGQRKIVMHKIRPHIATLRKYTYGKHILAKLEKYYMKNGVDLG
# Summary of the method: as §1
# PUM1 PUF domain R7-DWE = PUM1 PUF domain R7-DWE (Homo sapiens, UniProt Q14671 828-1176, S1079D;N1080W)
# Summary of the method: as §1
# PUM1 PUF domain R8-VYR = PUM1 PUF domain R8-VYR (Homo sapiens, UniProt Q14671 828-1176, N1122V;Q1126R)
# Summary of the method: as §1
# PUM1 PUF domain R3-AFP = PUM1 PUF domain R3-AFP (Homo sapiens, UniProt Q14671 828-1176, C935A;R936F;Q939P)
# Summary of the method: as §1
# PUM1 PUF domain R8-HFM = PUM1 PUF domain R8-HFM (Homo sapiens, UniProt Q14671 828-1176, N1122H;Y1123F;Q1126M)
# Summary of the method: as §1
# PUM1 PUF domain R3-WFG = PUM1 PUF domain R3-WFG (Homo sapiens, UniProt Q14671 828-1176, C935W;R936F;Q939G)
# Summary of the method: as §1
sequence,measurement,setting,value
GGCUAGAACUAGUGGAUCCCCCGGCGCCCGGCGGCUCGAGCCCGGGUAAGUGUUAAUAGUCUGCAUGCCGCCGGGCGCCAUGCCUGCAGGUCGACUCUAGAAAACAUG,binding signal,PUM1 PUF domain R5-KAR,2.72 log2 enrichment (interaction score)
same,binding signal,PUM1 PUF domain R5-EWF,3.15 log2 enrichment (interaction score)
GGCUAGAACUAGUGGAUCCCCCGGCGCCCGGCGGCUCGAGCCCGGGUAAGUGUCAAUAGUCUGCAUGCCGCCGGGCGCCAUGCCUGCAGGUCGACUCUAGAAAACAUG,binding signal,PUM1 PUF domain R5-KAR,4.29 log2 enrichment (interaction score)
same,binding signal,PUM1 PUF domain R5-KQS,3.98 log2 enrichment (interaction score)
GGCUAGAACUAGUGGAUCCCCCGGCGCCCGGCGGCUCGAGCCCGGGUAAGUGUGAAUAGUCUGCAUGCCGCCGGGCGCCAUGCCUGCAGGUCGACUCUAGAAAACAUG,binding signal,PUM1 PUF domain R5-DQE,3.83 log2 enrichment (interaction score)
GGCUAGAACUAGUGGAUCCCCCGGCGCCCGGCGGCUCGAGCCCGGGUAAGUGUAAAUAGUCUGCAUGCCGCCGGGCGCCAUGCCUGCAGGUCGACUCUAGAAAACAUG,binding signal,PUM1 PUF domain R6-KWL,5.66 log2 enrichment (interaction score)
same,binding signal,PUM1 PUF domain R7-DWE,2.44 log2 enrichment (interaction score)
same,binding signal,PUM1 PUF domain R5-KQS,0.39 log2 enrichment (interaction score)
same,binding signal,PUM1 PUF domain R8-VYR,4.52 log2 enrichment (interaction score)
same,binding signal,PUM1 PUF domain R3-AFP,5.95 log2 enrichment (interaction score)
GGCUAGAACUAGUGGAUCCCCCGGCGCCCGGCGGCUCGAGCCCGGGUAAGCGUAAAUAGUCUGCAUGCCGCCGGGCGCCAUGCCUGCAGGUCGACUCUAGAAAACAUG,binding signal,PUM1 PUF domain R8-VYR,5.17 log2 enrichment (interaction score)
same,binding signal,PUM1 PUF domain R8-HFM,2.95 log2 enrichment (interaction score)
GGCUAGAACUAGUGGAUCCCCCGGCGCCCGGCGGCUCGAGCCCGGGUAAGUGUAAUUAGUCUGCAUGCCGCCGGGCGCCAUGCCUGCAGGUCGACUCUAGAAAACAUG,binding signal,PUM1 PUF domain R3-WFG,2.57 log2 enrichment (interaction score)
GGCUAGAACUAGUGGAUCCCCCGGCGCCCGGCGGCUCGAGCCCGGGUAAGUGUAAGUAGUCUGCAUGCCGCCGGGCGCCAUGCCUGCAGGUCGACUCUAGAAAACAUG,binding signal,PUM1 PUF domain R3-WFG,2.77 log2 enrichment (interaction score)
